In PubChem BioAssay:
Calls of active or inactive are those of the source. No stated cut-off is given here; in the data, active means inhibition above about 25%; inactive means the rest.

Experiment: repression of VP16-driven luciferase reporter – cell-based, luminescence, high throughput, counter-screen for SRC1 inhibitor project (AID 588824)
Details: cell-based VP16 transactivation luciferase luminescence; at 3.6 µM; active compounds read high

| Compound | inhibition |
| --- | --- |
| O=C1C=CC(=C(c2ccc(O)cc2)c2ccc(O)cc2)C=C1 | 46.8% (active) |
| CC1=C(C(=O)OCc2ccc3c(c2)OCO3)C(c2cccc([N+](=O)[O-])c2)NC(=O)N1 (stereo unspecified) | 37.3% (active) |
| COc1ccc(-c2cncnc2-c2ccc(OC)cc2O)cc1 | 35% (active) |
| C=CCN(CC=C)c1ncnc2[nH]ncc12 | 45.2% (active) |
| CCOc1ccc(/C=C2\SC(=S)N(CCCC(=O)NCCCN3CCOCC3)C2=O)cc1 | 7.63% (inactive) |
| O=C(N/N=C/c1cc(Br)ccc1O)C(c1ccncc1)N1CCOCC1 (stereo unspecified) | 10.6% (inactive) |
| CCOC(=O)c1cccc(NS(=O)(=O)c2ccc(NC(C)=O)cc2)c1 | 26.5% (active) |
| O=C(NC1CCCCC1)C(c1cccnc1)N(C(=O)CCl)c1cccc(Cl)c1 (stereo unspecified) | 17.5% (inactive) |
| Cc1[nH]ccc2c1[nH]c1cc(=O)ccc12 | 38.7% (active) |
| Oc1ccc(Nc2ncnc3scc(-c4ccccc4)c23)cc1 | 31.3% (active) |
| CC(C)c1ccc(/C=C2\SC(=S)N(CCC(=O)N3CCCCC3CCO)C2=O)cc1 (stereo unspecified) | -48.1% (inactive) |
| COc1ccc(C(=O)C(CN2CCOCC2)c2ccccc2)cc1 (stereo unspecified) | 20.6% (inactive) |
| Cc1ccc(C)c(N2CCN(C(=O)CCS(=O)(=O)c3ccc4c(c3)NC(=O)CO4)CC2)c1 | 17.9% (inactive) |
| CS(=O)(=O)Nc1ccc(-c2cnc3cccnn23)cc1 | 51.7% (active) |
| Brc1ccc2ncnc(NCc3cccnc3)c2c1 | 42.8% (active) |
| NC(=O)c1sc2nc3c(c(-c4cccs4)c2c1N)CCCCC3 | 65% (active) |
